Measurements: PubChem BioAssay AID1159580 (chemical genetic matrix, 2015)
The whole screen tested about 5,500 compounds, of which about 2,000 (36%) were called active. About 18% were inconclusive and are not listed. No stated cut-off is given here; in the data, active means normalized growth mostly below about 0.91 (no sharp cut-off); inconclusive means no clear call, values can overlap the other calls; inactive means mostly above about 0.92. The list shows a part of the results.

Experiment: chemical genetic growth profiling, strain panel (AID 1159580);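 further: tested at 20 µM; growth read once vehicle control cultures reached saturation at 30 °C; 1 = growth at the plate median or of vehicle wells; lower values mean less growth of the strain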
Conditions: S. cerevisiae deletion strains, growth OD

Measured: normalized growth

NC(N)=NOCC[C@H](N)C(=O)O
inactive: locus YAL013W, strain DEP1, active compounds read low 0.991 | locus YAL021C, strain ccr4, active compounds read low 1.01 | locus YAL026C, strain drs2, active compounds read low 1.01 | locus YAL030W, strain snc1, active compounds read low 1 | locus YBL061C, strain skt5, active compounds read low 1.02 | locus YBR009C, strain hhf1, active compounds read low 1.01 | locus YBR021W, strain FUR4, active compounds read low 1 | locus YBR023C, strain chs3, active compounds read low 1.02 | locus YBR171W, strain sec66, active compounds read low 1.02 | locus YBR229C, strain ROT2, active compounds read low 0.993 | locus YBR231C, strain swc5, active compounds read low 1.02 | locus YBR279W, strain paf1, active compounds read low 1.01 | locus YCL011C, strain gbp2, active compounds read low 1.03 | locus YCL016C, strain dcc1, active compounds read low 1.01 | locus YCL029C, strain bik1, active compounds read low 0.983 | locus YCL061C, strain MRC1, active compounds read low 1.01 | locus YCL069W, strain vba3, active compounds read low 1.01 | locus YCR088W, strain abp1, active compounds read low 1.01 | locus YDL005C, strain med2, active compounds read low 1.01 | locus YDL035C, strain GPR1, active compounds read low 0.985 | locus YDL040C, strain nat1, active compounds read low 1.01 | locus YDL074C, strain BRE1, active compounds read low 1.02 | locus YDL101C, strain DUN1, active compounds read low 0.99 | locus YDL134C, strain PPH21, active compounds read low 0.999 | locus YDL185W, strain tfp1, active compounds read low 0.975 | locus YDL192W, strain arf1, active compounds read low 0.983 | locus YDR001C, strain nth1, active compounds read low 1.01 | locus YDR069C, strain doa4, active compounds read low 1.02 | locus YDR101C, strain arx1, active compounds read low 1.01 | locus YDR137W, strain rgp1, active compounds read low 1.01 | locus YDR150W, strain NUM1, active compounds read low 0.984 | locus YDR159W, strain sac3, active compounds read low 1.01 | locus YDR162C, strain NBP2, active compounds read low 1.02 | locus YDR195W, strain ref2 0.996 | locus YDR297W, strain sur2, active compounds read low 1.01 | locus YDR318W, strain mcm21, active compounds read low 0.983 | locus YDR334W, strain swr1, active compounds read low 1.02 | locus YDR335W, strain msn5, active compounds read low 1.01 | locus YDR388W, active compounds read low 0.999 | locus YDR392W, strain spt3, active compounds read low 1.01 | locus YDR502C, strain sam2, active compounds read low 0.995 | locus YEL003W, strain gim4, active compounds read low 1.02 | locus YEL037C, strain rad23, active compounds read low 1.01 | locus YEL061C, strain CIN8 (second series), active compounds read low 1.02 | locus YEL061C, strain CIN8, active compounds read low 0.992 | locus YER015W, strain faa2, active compounds read low 1.01 | locus YER016W, strain bim1, active compounds read low 1.01 | locus YER110C, active compounds read low 0.984 | locus YER111C, strain swi4, active compounds read low 1.01 | locus YER155C, strain BEM2 (second series), active compounds read low 1.01 | locus YER155C, strain BEM2, active compounds read low 0.978 | locus YER167W, strain BCK2, active compounds read low 0.978 | locus YFR010W, strain ubp6, active compounds read low 1.01 | locus YGL078C, strain dbp3, active compounds read low 0.994 | locus YGL086W, strain mad1, active compounds read low 0.978 | locus YGL167C, strain pmr1, active compounds read low 1.01 | locus YGL173C, strain kem1, active compounds read low 1 | locus YGL227W, strain vid30, active compounds read low 1.02 | locus YGL240W, strain doc1, active compounds read low 1.02 | locus YGL248W, strain PDE1, active compounds read low 0.994 | locus YGL253W, strain hxk2, active compounds read low 1.01 | locus YGR078C, strain PAC10, active compounds read low 1.04 | locus YGR135W, strain pre9, active compounds read low 1.03 | locus YGR229C, strain SMI1, active compounds read low 1.02 | locus YGR252W, strain gcn5, active compounds read low 1.01 | locus YHR013C, strain ard1, active compounds read low 1.04 | locus YHR027C, strain rpn1, active compounds read low 1 | locus YHR030C, strain SLT2, active compounds read low 0.978 | locus YHR079C, strain IRE1 (second series), active compounds read low 0.985 | locus YHR094C, strain hxt1, active compounds read low 0.988 | locus YHR129C, strain ARP1, active compounds read low 0.991 | locus YHR142W, strain chs7, active compounds read low 1.03 | locus YHR200W, strain rpn10, active compounds read low 0.986 | locus YIL066C, strain RNR3, active compounds read low 0.979 | locus YIL073C, strain SPO22, active compounds read low 0.915 | locus YIL125W, strain kgd1, active compounds read low 0.992 | locus YIR030C, strain dcg1, active compounds read low 0.98 | locus YJL092W, strain hpr5, active compounds read low 1.01 | locus YJL095W, strain BCK1 (second series), active compounds read low 1.02 | locus YJL095W, strain BCK1, active compounds read low 1.04 | locus YJL115W, strain asf1, active compounds read low 1.01 | locus YJL129C, strain trk1, active compounds read low 1.03 | locus YJL134W, strain LCB3, active compounds read low 0.987 | locus YJL154C, strain vps35, active compounds read low 1.01 | locus YJL164C, strain tpk1, active compounds read low 1.01 | locus YJL166W, strain qcr8, active compounds read low 1.02 | locus YJL168C, strain set2, active compounds read low 0.988 | locus YJL187C, strain SWE1 (second series), active compounds read low 1.01
